# Experimental data published in PubChem BioAssay.
# “And” between values parts separate entries of the source, which are not always exact repeats. Equal values may be shown once. For part of these data: Potency and affinity values are given separately. The source made the active and inactive calls.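 The calls were made as follows, unless noted: active = thallium flux through the channel raised or lowered by more than 3 SD from vehicle-only wells, actives on both sides; inactive = the rest.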
# Legend:
# [1] = blockers of polyQ-driven CASP3 activation – cell-based (AID 1583); conditions: polyglutamine-induced caspase-3 activation, cell assay; stronger effect = higher value;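 tested at 10 µM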
# [2] = yeast 75Q aggregation reduction – 75Q-TubU reporter (AID 1593); conditions: Yeast 75Q polyglutamine aggregation reporter
# [3] = restoration of touch response, mutant HTT neurons – whole organism, C. elegans mechanosensory neurons, N-terminal huntingtin (AID 1599); conditions: C. elegans polyQ-huntingtin mechanosensory neurons, stronger effect = higher value
# [4] = blockers of cytochrome c efflux from mitochondria – biochemical, purified mitochondria (AID 1603); conditions: stronger effect = lower value;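 also: mouse liver mitochondria challenged with calcium chloride; signal normalized to the plate average as 100%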
# [5] = polyglutamine aggregate formation blockers (AID 1604); conditions: polyglutamine-induced protein aggregation inhibition assay; stronger effect = higher value; tested at 2.5 µM
# [6] = glutamate transport activators, MN-1 cells, MN-1 cell line (AID 1612); conditions: MN-1 motor neuron cells, stronger effect = higher value;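 also: tested at 1 µM final; 0% = mean of DMSO vehicle wells on each plate; positive means more glutamate uptake than control and negative means less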
# [7] = 75Q-TubH aggregate inhibition, S. cerevisiae, yeast (AID 1616); conditions: S. cerevisiae 75Q-TubH polyglutamine aggregation suppression; stronger effect = higher value
# [8] = signal quenchers or enhancers, Cy5 substrate/SSB – biochemical, NIH Clinical Collection, E. coli SSB, artefact control for HCV NS3 helicase inhibitor project (AID 743268; call rule not given here); conditions: Cy5-oligo bound E. coli SSB, fluorescence interference
# [9] = system: Hepatitis C virus NS3 helicase; experiment: blockers of NS3h binding to DNA – biochemical, fluorescence polarization, NIH Clinical Collection, primary screen (AID 743270; call rule not given here); conditions: NS3 helicase binding to Cy5-dT15 DNA, stronger effect = higher value, concentration not given here
# [10] = biological target: Single-stranded DNA-binding protein (Escherichia coli (strain K12)) (UniProt P0AGE0); experiment: SSB-ssDNA binding inhibitors – biochemical, fluorescence polarization, NIH Clinical Collection, counter-screen for HCV NS3 helicase inhibitor project (AID 743271; in the data active = inhibition above about 28%); conditions: E. coli SSB-DNA binding, stronger effect = higher value, concentration not given here
# [11] = compounds distorting NS3 helicase fluorescence signal – biochemical, NIH Clinical Collection, artefact control for HCV NS3 helicase inhibitor project (AID 743272; call rule not given here;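 also: HCV NS3 helicase with a Cy5 labelled single stranded DNA probe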); conditions: fluorescence interference counterscreen, HCV NS3 helicase assay; stronger effect = lower value
# [12] = biological target: 6-phosphogluconate dehydrogenase, decarboxylating (Homo sapiens) (UniProt P52209); experiment: inhibition of human phosphogluconate dehydrogenase – biochemical, recombinant enzyme, NADPH absorbance, primary screen (AID 1159550;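 active = at least 20% inhibition of 6-phosphogluconate dehydrogenase activity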); conditions: recombinant 6PGD, NADPH absorbance 341 nm; at 10 µM; stronger effect = higher value
# Chain of 6-phosphogluconate dehydrogenase, decarboxylating (Homo sapiens) (P52209 whole entry, looked up): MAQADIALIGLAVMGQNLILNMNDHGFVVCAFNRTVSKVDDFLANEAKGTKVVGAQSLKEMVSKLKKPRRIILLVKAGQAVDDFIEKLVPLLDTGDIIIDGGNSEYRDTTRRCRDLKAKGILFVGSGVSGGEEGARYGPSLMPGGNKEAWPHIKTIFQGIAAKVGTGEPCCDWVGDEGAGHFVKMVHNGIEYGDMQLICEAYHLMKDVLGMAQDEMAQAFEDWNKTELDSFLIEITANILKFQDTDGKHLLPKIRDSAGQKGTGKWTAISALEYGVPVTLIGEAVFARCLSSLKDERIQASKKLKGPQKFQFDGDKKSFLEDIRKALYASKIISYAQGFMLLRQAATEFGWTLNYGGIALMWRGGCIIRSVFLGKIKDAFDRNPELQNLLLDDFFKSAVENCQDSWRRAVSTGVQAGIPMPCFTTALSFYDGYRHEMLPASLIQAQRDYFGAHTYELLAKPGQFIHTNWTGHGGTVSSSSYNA
# [13] = modulation of C. elegans fzo-1 (AID 1259413; call rule not given here;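 also: fzo-1 mutant C. elegans worms in liquid wells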); conditions: C. elegans fzo-1 modulator screen, mean read-out; stronger effect = higher value
# [14] = EMT-state selective cytotoxicity in co-culture – imaging, PC-3E GFP, TEM4-18 mCherry, primary screen (AID 1345086;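 active = compounds killing one labelled cell type while sparing the other, by normalised counts and ratio limits, not self-fluorescent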;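 also: cells exposed to compound for 72 h before imaging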;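 as to red/green cell ratio (normalised): normalised mesenchymal count divided by normalised epithelial count so high means epithelial killing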); conditions: PC-3E GFP / TEM4-18 mCherry co-culture, imaging cell counts, at 1 µM
# [15] = system: Aerobactin synthetase IucA (Klebsiella pneumoniae hvKP1); experiment: IucA enzyme inhibition, primary screen, biochemical, Spectrum library (AID 1346200; call rule not given here;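 also: 100% = wells without compound and 0% = wells lacking enzyme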); conditions: malachite green pyrophosphate, A620, at 8 µM, stronger effect = lower value
# [16] = biological target: NAD(+) hydrolase SARM1 (Homo sapiens) (UniProt Q6SZW1); experiment: blocking NAD cleavage by SARM1 SAM-TIR – cell lysate, NAD-Glo luminescence (AID 1508614;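 active = compound whose remaining NAD level is above about 45 nM, limit read from the data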;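 also: higher remaining NAD means stronger inhibition of SARM1 NADase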); conditions: SAM-TIR HEK293T lysate NADase, at 1 µM, stronger effect = higher value
# Chain of NAD(+) hydrolase SARM1 (Homo sapiens) (Q6SZW1 whole entry, looked up, the tested form may be a part): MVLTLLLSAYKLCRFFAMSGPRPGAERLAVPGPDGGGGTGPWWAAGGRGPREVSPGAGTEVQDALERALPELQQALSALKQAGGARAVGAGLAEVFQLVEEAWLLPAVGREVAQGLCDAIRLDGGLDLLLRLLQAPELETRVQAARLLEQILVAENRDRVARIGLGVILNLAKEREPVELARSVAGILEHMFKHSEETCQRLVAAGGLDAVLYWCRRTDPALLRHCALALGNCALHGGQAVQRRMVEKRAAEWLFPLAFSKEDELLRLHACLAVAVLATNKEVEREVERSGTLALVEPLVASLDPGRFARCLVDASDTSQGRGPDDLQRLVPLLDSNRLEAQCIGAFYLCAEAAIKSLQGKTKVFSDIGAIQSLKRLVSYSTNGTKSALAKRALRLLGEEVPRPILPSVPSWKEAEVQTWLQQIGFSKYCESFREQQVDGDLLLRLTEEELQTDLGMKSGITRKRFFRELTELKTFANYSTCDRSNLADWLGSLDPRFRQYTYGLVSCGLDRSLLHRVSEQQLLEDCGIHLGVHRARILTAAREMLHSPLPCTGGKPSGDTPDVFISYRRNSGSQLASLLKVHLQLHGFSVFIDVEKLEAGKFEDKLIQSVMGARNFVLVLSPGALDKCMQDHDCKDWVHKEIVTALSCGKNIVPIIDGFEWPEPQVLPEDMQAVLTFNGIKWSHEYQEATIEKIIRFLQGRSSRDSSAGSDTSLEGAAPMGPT
# [17] = biological target: Mitogen-activated protein kinase 7 (Homo sapiens) (UniProt Q13164); experiment: Gal4-ERK5 driven luciferase induction – cell-based, HTS, primary screen (AID 1508626;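 active = luciferase signal above three times the same-plate solvent-only control wells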;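 also: luciferase driven by Gal4-ERK5 fusion binding five Gal4 sites before minimal TATA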); conditions: HeLa Gal4-ERK5 transactivation, 18 h, at 5 µM, stronger effect = higher value
# Chain of Mitogen-activated protein kinase 7 (Homo sapiens) (Q13164 whole entry, looked up, the tested form may be a part): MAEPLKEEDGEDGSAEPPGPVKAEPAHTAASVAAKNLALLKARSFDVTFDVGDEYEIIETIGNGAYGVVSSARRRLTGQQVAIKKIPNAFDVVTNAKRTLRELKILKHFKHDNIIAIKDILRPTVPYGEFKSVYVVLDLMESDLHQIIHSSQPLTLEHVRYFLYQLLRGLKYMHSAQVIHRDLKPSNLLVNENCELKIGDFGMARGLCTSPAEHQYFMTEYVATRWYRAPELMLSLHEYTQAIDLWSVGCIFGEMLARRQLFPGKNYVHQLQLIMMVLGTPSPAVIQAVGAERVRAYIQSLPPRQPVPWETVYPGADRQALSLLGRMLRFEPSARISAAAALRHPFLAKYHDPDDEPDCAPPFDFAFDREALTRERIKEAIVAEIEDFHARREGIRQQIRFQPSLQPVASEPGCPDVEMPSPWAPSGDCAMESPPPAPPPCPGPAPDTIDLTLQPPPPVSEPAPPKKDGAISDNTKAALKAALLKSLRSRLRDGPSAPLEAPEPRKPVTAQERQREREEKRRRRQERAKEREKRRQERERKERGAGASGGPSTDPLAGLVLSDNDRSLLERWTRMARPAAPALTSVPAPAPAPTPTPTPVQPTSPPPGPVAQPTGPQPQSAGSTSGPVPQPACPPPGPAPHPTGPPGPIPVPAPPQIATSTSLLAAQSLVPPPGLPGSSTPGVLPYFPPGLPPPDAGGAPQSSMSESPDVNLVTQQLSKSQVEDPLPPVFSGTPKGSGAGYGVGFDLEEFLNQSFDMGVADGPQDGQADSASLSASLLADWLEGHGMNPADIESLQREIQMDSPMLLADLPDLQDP
# [18] = galactose survival enhancers in mitochondrial complex I cybrids – cell-based, galactose medium, ATP luminescence, primary screen (AID 1645843;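 active = z-score of at least 1.8 in each of two replicates, scored against plate mean and spread of sample wells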;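 also: positive z means more ATP and so rescue of galactose-driven cybrid death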); conditions: complex I mutant cybrid cells, 72 h, stronger effect = higher value
# F380Y = experiment: BK channel mutant inhibitors and activators – cell-based, U2OS BacMam, thallium flux, beta subunits, selectivity assay, profiling panel (AID 1259406); conditions: U2OS BacMam BK variants, at 30 µM;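 also: initial slope of Thallos dye fluorescence rise after thallium is added; log ratio against the mean of 0.3% DMSO vehicle wells on the same plate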
# F380Y/beta1 = experiment: as above; conditions: U2OS BacMam BK variants, at 30 µM
# F380Y/beta2Delta = experiment: as above; conditions: U2OS BacMam BK variants, at 30 µM
# F380Y/beta4 = experiment: as above; conditions: U2OS BacMam BK variants, at 30 µM
# [19] = biological target: Calcium-activated potassium channel subunit alpha-1 (Homo sapiens) + Leucine-rich repeat-containing protein 26 (Homo sapiens) (UniProt Q12791+Q2I0M4); experiment: as above; conditions: U2OS BacMam BK variants, F380Y/Slo1WT/gamma1, at 30 µM
# Chain of Calcium-activated potassium channel subunit alpha-1 (Homo sapiens) + Leucine-rich repeat-containing protein 26 (Homo sapiens) (Q2I0M4 whole entry, looked up, one chain of several): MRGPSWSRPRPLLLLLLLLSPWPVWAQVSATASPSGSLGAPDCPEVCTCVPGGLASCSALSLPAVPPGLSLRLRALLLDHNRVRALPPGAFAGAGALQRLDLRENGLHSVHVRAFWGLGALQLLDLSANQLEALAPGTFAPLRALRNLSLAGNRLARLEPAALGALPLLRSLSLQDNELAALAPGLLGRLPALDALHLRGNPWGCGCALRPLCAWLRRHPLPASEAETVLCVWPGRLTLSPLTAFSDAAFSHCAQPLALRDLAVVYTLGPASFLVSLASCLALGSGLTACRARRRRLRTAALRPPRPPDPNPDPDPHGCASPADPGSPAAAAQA
# R275C = experiment: as above; conditions: U2OS BacMam BK variants, at 30 µM
# R275C/beta1 = experiment: as above; conditions: U2OS BacMam BK variants, at 30 µM
# R275C/beta2Delta = experiment: as above; conditions: U2OS BacMam BK variants, at 30 µM
# R275C/beta4 = experiment: as above; conditions: U2OS BacMam BK variants, at 30 µM
# R275C/Slo1WT/beta2 = experiment: as above; conditions: U2OS BacMam BK variants, at 30 µM
structure (smiles),measurement,setting,value
Clc1ccc(COC(Cn2ccnc2)c2ccc(Cl)cc2Cl)c(Cl)c1 (stereo not given),inhibition,[1],16.3%
same,score,[2],-0.06
same,rescue above control,[3],0
same,cytochrome c release ratio,[4],0.32
same,inhibition of aggregation,[5],80.3%
same,glutamate uptake change,[6],5.65%
same,aggregation suppression score,[7],0.00246
same,fluorescence ratio,[8],0.96 (inactive)
same,inhibition,[9],6.82% (inactive)
same,inhibition,[10],4.86% (inactive)
same,fluorescence ratio,[11],0.93 (inactive)
same,inhibition,[12],-24.1% (inactive)
same,mean signal,[13],182 (inactive)
same,red/green cell ratio (normalised),[14]; actives lie on both sides,1.04 (inactive)
same,normalised cell number,[14]; measured here: epithelial PC-3E GFP cell survival,0.94
same,normalised cell number,[14]; measured here: mesenchymal TEM4-18 mCherry cell survival,0.97
same,activity remaining,[15],98.2% (inactive)
same,remaining NAD,[16],10 nM (inactive)
same,luciferase signal,[17],48 AU (inactive)
same,z-score,[18],-1.52 (inactive) and -2.01 (inactive)
same,log fold change Tl+ flux,F380Y,-0.0473 (inactive)
same,log fold change Tl+ flux,F380Y/beta1,-0.101 (inactive)
same,log fold change Tl+ flux,F380Y/beta2Delta,-0.0262 (inactive)
same,log fold change Tl+ flux,F380Y/beta4,-0.445 (active)
same,log fold change Tl+ flux,[19],0.0222 (inactive)
same,log fold change Tl+ flux,R275C,-0.0411 (inactive)
same,log fold change Tl+ flux,R275C/beta1,0.0424 (inactive)
same,log fold change Tl+ flux,R275C/beta2Delta,-0.0245 (inactive)
same,log fold change Tl+ flux,R275C/beta4,0.0768 (inactive)
same,log fold change Tl+ flux,R275C/Slo1WT/beta2,0.0237 (inactive)
